The list is a sample of the results.
aSyn UTR act = Activators via SNCA 5'UTR binding, MLPCN; 300,000 compounds, 7.1% hits; alpha-synuclein 5'UTR reporter, activators screen; activity score, % (tested at 7.5 µM), hits read low; in the data active = activity score below about -60%
An asterisk follows results filed as active.

SMILES	aSyn UTR act
Cc1ccc(-c2csc(NC(=S)NC(=O)c3cc4ccccc4o3)n2)cc1	-66*
O=C(N/N=C/C=C/c1ccccc1)c1cccs1	-156*
COc1cccc2c1OCC(C(=O)Nc1nccs1)=C2	-122*
O=Cc1cc(-c2ccccc2)[nH]c1-c1ccccc1	-64*
O=C(CNCc1ccc(Cl)cc1)Nc1ccc2c(c1)OCCO2	-99*
CCOC(=O)CSc1nc2ccccc2c(=O)n1NC(=O)c1ccccc1	-66*
C/C=C/C(=O)OCC(=O)Nc1nc2ccc(C)cc2s1	-74*
N/N=C(/Cc1nc2ccccc2[nH]1)c1ccc([N+](=O)[O-])cc1	-75*
O=C(Nc1ccc2c(c1)OCO2)N1CCN(c2ncc(C(F)(F)F)cc2Cl)CC1	-104*
COc1nc(-c2ccc(C)cc2)ccc1-c1noc(-c2ccco2)n1	-70*
Oc1ccc(/C=N/Nc2ncc(Cl)cc2Cl)cc1	-73*
O=C(Nc1sc2c(c1C(=O)O)CCC2)c1ccco1	-62*
Nc1ccccc1C(=O)Nc1nccs1	-103*
CCC1CCC(NC(=O)Nc2cccc(OC)c2)CC1 (configuration not stated)	-193*
CNC(=O)c1ccsc1NC(=O)c1ccc2c(c1)CCCC2	-214*
CN(C)c1ccc(C2=NOC(CN3C(=O)c4ccccc4S3(=O)=O)C2)cc1 (configuration not stated)	-134*
CN(C)c1ccc(/C=N/NC(=O)c2ccnn2C)cc1	-110*
O=C(NCCC1=CCCCC1)c1cnsn1	-65*
Cc1cc(NC(=O)CSc2nc3ccsc3c(=O)n2Cc2ccccn2)n[nH]1	-79*
O=C(NCCC1CCCC1)c1cccs1	-69*
COc1ccc(-c2nc3ccccn3c2CN2CCN(c3ccccc3F)CC2)cc1	-76*
CC(=O)NC(CC(=O)Nc1ccc2c(c1)OCCO2)c1ccccc1 (configuration not stated)	-77*
c1ccc2c(CCNc3ncnc4nc[nH]c34)c[nH]c2c1	-73*
O=c1cc(-c2cccc(Br)c2)oc2cccc(O)c12	-141*
Cn1c(SCc2ccccc2F)nc2cccnc21	-101*
SMILES	aSyn UTR act
CN(c1ccccc1)S(=O)(=O)c1cccc(NC(=O)c2cc3ccccc3oc2=O)c1	-106*
C[C@@H]1C=CC(=O)O[C@@H]1c1ccc(Cl)cc1	-194*
COCCNC(=O)C(c1ccncc1)N(Cc1ccccc1)C(=O)Cn1nnc2ccccc21 (configuration not stated)	-82*
CCCCNC(=O)CSc1nc2ccc(N3CCOCC3)cc2c(=O)n1CCc1ccccc1	-92*
O=C(Nc1ccc(Cl)c(Cl)c1)N1CCCCCC1	-140*
Cc1ccc(NC(=O)NCc2cccn2C)cc1C	-124*
Cc1cccc(NC2=NC(C)(C)N=C(N)N2)c1	98
Cc1oc(-c2ccc3ccccc3c2)nc1CN(C)C(C)c1ccncn1 (configuration not stated)	-80*
O=C(Nc1ccc(N2CCCC2)cc1)C(Cl)c1ccccc1 (configuration not stated)	-108*
CC(=O)Nc1nc2ccccc2n1CCOc1ccccc1Cl	73
Cn1nc(C(=O)Nc2ccc(S(=O)(=O)NCc3ccco3)cc2)c2ccccc2c1=O	-96*
CCC(=O)Nc1cccc(NC(=S)NC(=O)c2ccc(C)cc2)c1	-156*
Cc1cccc(C)c1OCc1cc(C(=O)N2CCC(c3ccncc3)CC2)no1	-93*
O=C(NCc1ccco1)c1sc2ccccc2c1Cl	-114*
COc1ccc(-c2cc(=O)c3ccccc3[nH]2)cc1	-79*
CCOC(=O)c1c(C)[nH]c(C2=NNC(=Nc3ccccc3OC)SC2)c1C	-90*
N/C(=N\OC(=O)c1ccc(Cl)cc1[N+](=O)[O-])c1ccccn1	-165*
C/C(=N\Nc1nccnc1Cl)c1ccc(O)c(C)c1	-180*
Cc1ccc(C(=O)Nc2nc3ccccc3n2CCN2CCCC2)cc1	-76*
Cc1ccc(-c2nc3ncccn3c2Nc2ccc3c(c2)OCCO3)cc1	-64*
CN(C)/C=N/c1cnc(C(=O)c2ccc(Cl)cc2)n1C	-202*
Cc1ccc(S(=O)(=O)CCC(=O)N(CCCN2CCOCC2)c2nc3ccccc3s2)cc1	-119*
Nc1ncn([C@H]2C[C@H](O)[C@@H](CO)O2)c(=O)n1	-925*
CCOC(=O)c1ccc(NC(=O)c2ccccc2)cc1	-252*
Cc1ccc(NNc2c(C)nc3ccccc3nc2=O)cc1	-112*
SMILES	aSyn UTR act
O=C(COc1ccccc1Cl)N1CCc2ccccc21	-135*
CC(Cc1cccs1)NC(=O)Nc1ccc([N+](=O)[O-])cc1 (configuration not stated)	-75*
CCOc1ccc(-c2cc(CCCC(=O)Nc3cc(OC)ccc3OC)no2)cc1	83
COc1ccccc1C(=O)N/N=C(\C)c1ccc(NC(=O)Cc2ccccc2)cc1	-104*
COc1ccc(NC(=O)c2cccn(CC=C(C)C)c2=O)cc1	-79*
Cc1noc(C)c1COc1cccc(C(=O)OCC(=O)N2CC(=O)Nc3ccccc32)c1	65
COc1cccc2cc(-c3nc4ccccc4[nH]3)c(=O)oc12	-157*
CCN(CC)CCCNc1nc2ccccc2c2nc(-c3ccncc3)nn12	-281*
CC(=O)Nc1ccc(Nc2nc(-c3sc(C)nc3C)cs2)cc1	-77*
c1ccc(-c2csc(-c3ccc(-c4csnn4)cc3)n2)cc1	-192*
Cc1cc(Cl)cc2c(N=Nc3ccccc3C(=O)O)c(O)[nH]c12	-68*
CCCc1c(C(=O)N/N=C/C(C)=C/c2ccccc2)nnn1-c1nonc1N	-67*
